Experimental data: PubChem BioAssay AID1477 (National Center for Advancing Translational Sciences (NCATS), 2009)
In all, about 230,000 compounds went through this assay and fewer than 10 were called active. Roughly 3% stayed inconclusive and do not appear here. Calls come from the whole dose curve; as a rule, active = well fitted curve in the direction sought with a large enough effect; inconclusive = small, poorly fitted or top-dose-only effect, or effect the other way, or another doubt; inactive = no such curve, though single readings can be large or run the other way. The list is a sample of the results. Bridge positions count the residues as written; N and C are the ends. Peptide text beside a SMILES is read from it.

Each compound was assayed against Runt-related transcription factor 1 (Homo sapiens) + Core-binding factor subunit beta (Homo sapiens) (UniProt Q01196+Q13951) (assay: qHTS Assay for Compounds Blocking the Interaction Between CBF-beta and RUNX1 for the Treatment of Acute Myeloid Leukemia). Settings: AlphaScreen CBFb-His/RUNX1-biotin binding, biochemical; series mostly up to 59.8 µM; activity, negative = inhibition: at the top concentration.
Description: NIH Chemical Genomics Center [NCGC]
NIH Molecular Libraries Probe Production centers Network [MLPCN]
Assay Submitter (PI): Paul Liu
Core Binding Factor (CBF) abnormalities are associated with 20-25% of all acute myeloid leukemias (AML), of which 5-10% are further sub classified as acute myelomonocytic leukemia with eosinophilia, also known as M4Eo in the FAB classification scheme. This subtype of leukemia is usually associated with chromosome 16 inversion (p13:q22). Chromosome 16 inversion results in formation of the fusion oncogene CBFB-MYH11, which encodes the fusion protein CBF-beta-SMMHC.
It has been hypothesized that the interference of CBF-beta and RUNX1 binding could have therapeutic implications for patients with CBF mediated leukemias. We developed a CBF-beta and RUNX1 binding assay in AlphaScreenTM format and optimized it for high throughput screening to search for inhibitors. The goal of this project is to screen MLPCN's compound collection (MLSMR) for identifying the inhibitors of the interaction between CBF-beta and RUNX1 proteins as research probes. If these probes work well in the animal models, the ultimate goal of this project is to development a new drug treatment for this disease.
This assay can not be used to assess how apparent inhibitors interfere with protein binding, and whether inhibitors specifically bind to either protein. Disruption of this protein-protein interaction, through any mechanism, is the intended target activity.
NCGC Assay Protocol Summary:
Step, Parameter, Description
(1) Reagent, 3 uL CBFb-His/RUNX1-biotin mix incubated together for 20 minutes at room temperature (30 nM each)
(2) Compound or control, 23 nL compound stock solution
(3) Incubation, 15 minutes at Room temperature
(4) Reagent, 1 uL 50 ng each of beads (Nickel beads and streptavidin beads)
(5) Incubation, 90 minutes at Room temperature
(6) Detection, Excitation=365 nm Emission=440 nm, Envision reader in AlphaScreenTM mode
Keywords: MLSMR, MLPCN, NIH Roadmap, qHTS, NCGC, Core binding factor, CBF, CBF-beta, Acute myeloid leukemia
Note: % of control where 0% means no effect.

Chain of Runt-related transcription factor 1 (Homo sapiens) + Core-binding factor subunit beta (Homo sapiens) (Q01196 whole entry, looked up): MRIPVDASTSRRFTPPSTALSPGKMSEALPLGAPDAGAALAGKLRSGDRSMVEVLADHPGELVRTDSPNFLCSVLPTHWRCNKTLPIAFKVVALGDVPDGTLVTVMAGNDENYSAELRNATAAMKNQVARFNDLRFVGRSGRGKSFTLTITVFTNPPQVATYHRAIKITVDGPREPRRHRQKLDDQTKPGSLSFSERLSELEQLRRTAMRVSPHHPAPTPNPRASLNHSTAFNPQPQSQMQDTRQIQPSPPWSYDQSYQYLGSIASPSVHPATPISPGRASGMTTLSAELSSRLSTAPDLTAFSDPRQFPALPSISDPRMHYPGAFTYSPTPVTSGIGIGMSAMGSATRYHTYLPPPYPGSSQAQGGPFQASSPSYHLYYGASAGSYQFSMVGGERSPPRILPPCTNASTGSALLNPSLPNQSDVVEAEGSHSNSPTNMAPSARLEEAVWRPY
Chain of Runt-related transcription factor 1 (Homo sapiens) + Core-binding factor subunit beta (Homo sapiens) (Q13951 whole entry, looked up): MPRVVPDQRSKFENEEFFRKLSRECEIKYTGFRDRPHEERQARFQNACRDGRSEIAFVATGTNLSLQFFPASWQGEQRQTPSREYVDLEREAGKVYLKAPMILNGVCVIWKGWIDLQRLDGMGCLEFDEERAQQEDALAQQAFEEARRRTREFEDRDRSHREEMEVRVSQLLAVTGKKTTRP

activity, negative = inhibition, inactive:
CC[C@H](C)[C@H](NC(=O)[C@H](CCCNC(=N)N)NC(=O)[C@H](CCCNC(=N)N)NC(=O)[C@H](CC(C)C)NC(=O)[C@H](Cc1ccccc1)NC(=O)CNC(=O)CNC(=O)[C@@H](N)Cc1ccc(O)cc1)C(=O)N[C@@H](CCCNC(=N)N)C(=O)N1CCC[C@H]1C(=O)N[C@@H](CCCCN)C(=O)N[C@@H](CC(C)C)C(=O)N[C@@H](CCCCN)C(=O)N[C@@H](Cc1c[nH]c2ccccc12)C(=O)N[C@@H](CC(=O)O)C(=O)N[C@@H](CC(N)=O)C(=O)N[C@@H](CCC(N)=O)C(=O)O 4.96%
COC(=O)c1ccccc1N=Nc1c(C)[nH][nH]c1=O -0.539%
O=C(NCc1ccccc1)C1=C[C@@H](C2CCCCC2)C[C@@H](OCc2ccc(CO)cc2)O1 0.0499%
COc1ccc(N(CC(=O)NC2CCCCC2)C(=O)CNC(=O)c2ccco2)c(OC)c1 7.33%
CSc1ccccc1N1CCN(CCCCCC(=O)NC2CCCc3ccccc32)CC1 (centres undefined) -9.84%
CC1=C2[C@@H](O)[C@H]([C@@H](C)C(=O)NCCC(C)C)CC[C@@]2(C)C=CC1=O 13.2%
Cc1cccn2c(CN(C)C3CCCc4ccccc43)c(C(=O)N3CCOCC3)nc12 (centres undefined) -1.32%
COc1ccc(-c2ccc(C3C4C=CCCC4(C)C(=O)N3Cc3ccccc3)c(F)c2)cc1OC (centres undefined) -5.3%
CCCOC(=O)c1c(NC(=O)c2cnn3c2NC(c2ccccc2)CC3C(F)(F)F)sc2c1CCCC2 (centres undefined) -2.79%
COc1ccc(OC)c(C2C3=C(N=c4s/c(=C\c5cccc(O)c5)c(=O)n42)c2ccccc2CC3)c1 (centres undefined) -16.4%
Cc1cc(-c2nnc(CCC(=O)NC(c3ccccc3)c3ccccc3)o2)no1 10.9%
CCCN1CCC(=O)N(C(CSc2ccc(OC)cc2)Cc2ccccc2)CC1 (centres undefined) 8.03%
Cc1noc(C)c1-c1ccc2ncnc(NC(C)c3ccco3)c2c1 (centres undefined) -22.2%
O=C(CNC1CCCCC1)NCC1(c2ccccc2)CCCC1 6.6%
Nc1nc(NC(=O)/C=C/c2ccc(F)cc2)nn1-c1ccccc1 -1.51%
CC(Nc1nc(N2CCOCC2)nc2ccccc12)c1ccccc1 (centres undefined) 19.1%
COc1ccc(C2=Nn3c(nnc3-c3ccccc3O)SC2)cc1 -4%
O=C(O)C1CC=CC2CCN(C3CCCCC3)C(=O)C21 (centres undefined) 18.6%
Cc1ccc(CN(Cc2cccnc2)C(=S)Nc2cc(Cl)ccc2C)cc1 10.9%
O=C(NCc1ccccn1)[C@]1(C(F)(F)F)C[C@H](CCc2ccccc2)CCCO1 -3.84%
Cc1ccc(SCC(CC(C)C)N2CCN(CCc3ccccc3)CCC2=O)cc1 (centres undefined) 13.6%
O=C(CC1NCCc2ccccc21)Nc1cccc(Cl)c1 (centres undefined) -6.51%
CCOC(=O)c1ccccc1N1C(=O)C2Sc3[nH]c(=O)sc3C(/C=C/c3ccccc3)C2C1=O (centres undefined) -3.6%
CCOC(=O)c1cc2c(=O)[nH]c(C(Cl)(Cl)Cl)nc2o1 7%
C[C@@H](O)[C@@H]1NC(=O)[C@H](CCCCN)NC(=O)[C@H](Cc2c[nH]c3ccccc23)NC(=O)[C@H](Cc2ccccc2)NC(=O)[C@H](Cc2ccccc2)NC(=O)[C@H](CC(N)=O)NC(=O)[C@H](CCCCN)NC(=O)[C@@H](NC(=O)[C@@H]2CCCN2)CSSC[C@@H](C(=O)N[C@@H](CCCCN)C(=O)O)NC(=O)[C@H](CO)NC(=O)[C@H](CO)NC(=O)[C@H](Cc2ccccc2)NC1=O (H-PCKNFFWKTFSSCK-OH; disulfide 2-13) 10.5%
O=C1C2C(c3ccccc3)CC=CC2C(c2ccoc2)N1Cc1ccccc1 (centres undefined) 14.2%
COCCCn1c(SCc2cccc(OC)c2)nc2cc(OC)c(OC)cc2c1=N -7.59%
C=C1/C(=C\C=C2\CCCC3(C)C2CCC3C(C)/C=C/C(O)C2CC2)CC(O)CC1O (centres undefined) 13.2%
CCOC(=O)C(C)Oc1cccc2c(=O)n(CC(=O)NCCc3ccc(OC)c(OC)c3)ccc12 (centres undefined) 2.24% [at 2.36 µM]
COc1ccc(C(=O)C2CCCN(Cc3cccn3-c3ccccn3)C2)c(C)c1 (centres undefined) -4.12%
ONC(=Nc1ccc(Cl)cc1)c1ccccc1Cl 16.1%
COc1cc(CN2CCN(Cc3ccc(C)cc3)CC2)c([N+](=O)[O-])cc1OC -8.19%
C=C/C1=C/Cc2ccccc2[C@H](C[N+](=O)[O-])C(C(=O)OC)(C(=O)OC)C1 -6.91%
COC(=O)c1c(NC(=O)CN2C(=O)NC(CCc3ccccc3)C2=O)sc2c1CCCCC2 (centres undefined) -2.03%
CC(C)(C)NCCCOc1ccc(Cl)cc1C(C)(C)C -23.8%
CCCNC(=O)OC[C@H]1O[C@H](CCO/N=C/[C@@H](NS(=O)(=O)c2ccc(C)cc2)[C@H](C)/C=C/CC(=O)OC)C=C[C@@H]1Oc1ccc(OC)cc1 -0.295% [at 2.36 µM]
C/C=C/c1ccc(OCCCCN2CCC(C)CC2)c(OC)c1 5.81%
Cc1cccc(N2CCC(NCc3c(C(=O)N4CCCCC4)nc4c(C)cccn34)CC2)c1 5.52%
CC1(C)CC(CNCCC(c2ccc(F)cc2)c2ccco2)CCO1 (centres undefined) 18%
Fc1ccc(Cl)cc1-c1nc(Nc2ccncc2)c2nccnc2n1 14.3%
CCOc1ccc2sc(NS(=O)(=O)c3ccc(N)cc3)nc2c1 5.42%
CCc1ccc(CN(C)C(=O)CCc2nnc(-c3ccc(-c4ccccc4)cc3)o2)nc1 0.367%
CCOC(=O)C1(CCOc2ccccc2)CCN(C(=O)c2cncs2)CC1 15.7%
COc1ccc(C(CC(=O)N2CCN(c3ccccc3)CC2)c2c(O)cc(OC)cc2OC)cc1 (centres undefined)
